For nine compounds, Potency results are on record in PubChem BioAssay (Tox21).

Test [1] is described as follows: Caspase-3/7 induction in HepG2 cells by small molecules, qHTS assay (AID 1346978). Also: nearly all actives have a fitted effect of over 15% in size. In a few lines:
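Wild-type HepG2 cells (2,000/well) were settled 5 h at 37 C, 5% CO2, then exposed to compounds in DMSO for 17 h. Caspase-3/7 activity was read by luminescence 30 min after adding Caspase-Glo 3/7 reagent at room temperature.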
(Quantitative high-throughput screening tests each substance at several concentrations.)

The nature of test [2]: Caspase-3/7 induction in CHO-K1 cells by small molecules, qHTS assay (AID 1346980). Also: nearly all actives have a fitted effect of over 15% in size. An outline of the steps:
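Wild-type cells were seeded at 1,500 per well and settled 5 hr at 37 C, 5% CO2, then exposed to DMSO-dissolved compounds for 17 hr. Caspase-Glo 3/7 reagent was added, and luminescence was read after 30min at room temperature.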

A short description of test [3]: Caspase-3/7 induction in HepG2 cells by small molecules, qHTS cell viability counter screen (AID 1346981). Also: series mostly up to about 92 µM; nearly all actives have a fitted effect of over 30% in size. An outline of the steps: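 In this quantitative HTS counter screen, compounds delivered in DMSO were left on unmodified HepG2 cells for 16 hr at 37 C. Viability was then determined fluorometrically with CellTiter-Fluor, in parallel with caspase-3/7 induction in the same wells.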

Test [4] concerns the target Nuclear receptor subfamily 1 group I member 2 (Homo sapiens) (UniProt O75469). Kind of test: Human pregnane X receptor (PXR) small molecule agonists, qHTS assay (AID 1346982). Also: nearly all actives have a fitted effect of over 35% in size. Also: potency is read from the fitted curve at half-maximal effect. An outline of the steps: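 Reporter HepG2 cells expressing PXR-Luc are cultured in charcoal-stripped FBS (5%), treated with compounds for 24 hr at 37 C, and assayed by ONE-Glo luminescence after 30 min at room temperature.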

Test [5] concerns the target Acetylcholinesterase (Homo sapiens) (UniProt P22303). Kind of test: Acetylcholinesterase (AChE) small molecule antagonists: colormetric cell-based qHTS assay (AID 1347395; calls by dose curve; also: nearly all actives have a fitted effect of over 30% in size; also: potency is read from the fitted curve at half-maximal effect). In a few lines:
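AChE inhibition read colorimetrically via DTNB–thiocholine in SH-SY5Y cells. Compound 30 min, substrate 90 min, both 37 C.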

For test [6] the target is unchanged. Nature of the test: Acetylcholinesterase (AChE) small molecule antagonists: enzyme-based qHTS assay (AID 1347397; calls by dose curve; also: nearly all actives have a fitted effect of over 55% in size; also: potency is read from the fitted curve at half-maximal effect). The following applies: Potency: AChE enzyme activity inhibition. In a few lines:
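Compound or DMSO vehicle was pin-transferred onto recombinant human AChE (50 mU/mL as dispensed) and left 30 min at room temperature. Acetylthiocholine with DTNB then started the reaction, read colorimetrically 10 min later.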

The target is the same in test [7]. Kind of test: Acetylcholinesterase (AChE) small molecule antagonists: fluorescence cell-based qHTS assay (AID 1347398; calls by dose curve; also: nearly all actives have a fitted effect of over 50% in size; also: potency is read from the fitted curve at half-maximal effect). The following applies: Potency: AChE activity. An outline of the steps: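 Using neuroblastoma SH-SY5Y cells as the enzyme source, test chemicals are preincubated 30 min at 37 C; AChE-driven acetylthiocholine cleavage is then quantified by thiocholine-dependent Thiolite Green fluorescence after 40 min at room temperature.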

For test [8] the target is unchanged. Nature of the test: Acetylcholinesterase (AChE) small molecule antagonists: enzyme-based qHTS assay with human liver microsomes (AID 1347399; calls by dose curve; also: nearly all actives have a fitted effect of over 60% in size; also: potency is read from the fitted curve at half-maximal effect). The following applies: Potency: qHTS inhibition. An outline of the steps:
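Recombinant human AChE (50 mU/mL in the enzyme mix) and human liver microsomes (0.25 mg/mL final) were preincubated with compound and NADPH (0.25 mg/mL final) for 30 min at 37 C. Acetylthiocholine/DTNB was then added; thiocholine was read colorimetrically after 10 min at room temperature.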

The target in test [9] is Cytochrome P450 2D6 (Homo sapiens) (UniProt P10635). Kind of test: Cytochrome P450 Family 2 Subfamily D Member 6 (CYP2D6) small molecule antagonists: luciferase reporter qHTS assay (AID 1671196). Also: nearly all actives have a fitted effect of over 50% in size. Also: potency is read from the fitted curve at half-maximal effect. In a few lines: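 Test chemicals meet CYP2D6 plus proluciferin substrate (10 min, RT); NADPH regenerating solution then drives turnover for 1 h. Detection reagent halts the reaction; luminescence measured after 20 min.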
Chain of Cytochrome P450 2D6 (Homo sapiens) (P10635 whole entry, looked up): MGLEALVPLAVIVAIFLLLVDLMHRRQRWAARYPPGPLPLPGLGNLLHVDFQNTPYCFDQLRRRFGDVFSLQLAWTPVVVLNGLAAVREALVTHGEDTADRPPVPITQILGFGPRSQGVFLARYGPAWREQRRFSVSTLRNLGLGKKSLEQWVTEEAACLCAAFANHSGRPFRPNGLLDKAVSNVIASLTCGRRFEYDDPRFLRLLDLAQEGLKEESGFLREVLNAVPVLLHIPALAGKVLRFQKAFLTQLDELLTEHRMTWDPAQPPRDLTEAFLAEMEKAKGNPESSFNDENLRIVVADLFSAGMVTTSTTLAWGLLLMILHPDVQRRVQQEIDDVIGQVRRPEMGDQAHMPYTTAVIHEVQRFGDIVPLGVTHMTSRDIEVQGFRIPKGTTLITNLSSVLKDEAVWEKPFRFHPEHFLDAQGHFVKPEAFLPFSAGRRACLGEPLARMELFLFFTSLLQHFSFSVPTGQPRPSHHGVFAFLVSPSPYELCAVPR
(In general: Reporter assays use an easily measured gene product as a stand-in for the process of interest.)

The target in test [10] is Cytochrome P450 2C19 (Homo sapiens) (UniProt P33261). Nature of the test: Cytochrome P450 Family 2 Subfamily C Member 19 (CYP2C19) small molecule antagonists: luciferase reporter qHTS assay (AID 1671197). Also: nearly all actives have a fitted effect of over 65% in size. Also: potency is read from the fitted curve at half-maximal effect. In a few lines:
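P450-Glo CYP2C19 system: enzyme-substrate mix with compound 10 min at room temperature, then NADPH regeneration solution, 1 h at 37C. Proluciferin-to-luciferin conversion detected by luminescence after 20 min with detection reagent; ketoconazole as positive control.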

Test [11] addresses Cytochrome P450 2C9 (Homo sapiens) (UniProt P11712). Kind of test: Cytochrome P450 Family 2 Subfamily C Member 9 (CYP2C9) small molecule antagonists: luciferase reporter qHTS assay (AID 1671198). Also: nearly all actives have a fitted effect of over 50% in size. Also: potency is read from the fitted curve at half-maximal effect. In a few lines:
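CYP2C9 activity was measured with a P450-Glo proluciferin substrate. Enzyme–substrate mix was held with compound for 10 min at room temperature, then NADPH regeneration solution was added for 1 h at 37C. Luciferin product was read as luminescence.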

Test [12] deals with Voltage-gated inwardly rectifying potassium channel KCNH2 (Homo sapiens) (UniProt Q12809). Nature of the test: Human Ether-a-go-go-Related Gene (hERG) channel small molecule antagonists: fluorescence cell-based qHTS assay (AID 1671200).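 Also: hERG-expressing U2OS cells given a thallium stimulus after FluxOR II dye loading; series mostly up to about 77 µM; nearly all actives have a fitted effect of over 50% in size.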 In a few lines:
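Kinetic two-minute fluorescence traces, sampled at 1 s, were collected following thallium stimulus of U2OS cells (1000 per well) that had been cultured overnight at 37 C and loaded with FluxOR II.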
In general terms: Block of hERG is tested as a sign of cardiac risk.

For test [13], the target named is Cytochrome P450 3A4 (Homo sapiens) (UniProt P08684). Nature of the test: Cytochrome P450 Family 3 Subfamily A Member 4 (CYP3A4) small molecule antagonists: luciferase reporter qHTS assay (AID 1671201). Also: nearly all actives have a fitted effect of over 50% in size. Also: potency is read from the fitted curve at half-maximal effect. In a few lines:
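Proluciferin-to-luciferin conversion by CYP3A4, NADPH-regenerated, 1 h RT; luminescence read as RLU. Ketoconazole as control.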

The target in test [14] is Cytochrome P450 1A2 (Homo sapiens) (UniProt P05177). Kind of test: Cytochrome P450 Family 1 Subfamily A Member 2 (CYP1A2) small molecule antagonists: luciferase reporter qHTS assay (AID 1671199). Also: nearly all actives have a fitted effect of over 50% in size. Also: potency is read from the fitted curve at half-maximal effect. An outline of the steps:
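Steps: enzyme-substrate mix dispensed; test compounds and furafylline control pinned in; 10 min room temperature; NADPH regeneration solution added, 1 h; reaction stopped with luciferin detection reagent; luminescence read after 20 min.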

Unmarked numbers belong to inactive results. Results filed as inconclusive are left out. Activity calls are given as the source filed them. Unless noted, calls follow the shape of the dose curve; as a rule, active = well fitted curve in the direction sought with a large enough effect in the repeat runs; inconclusive = weak or mixed curves; inactive = no such curve, though single readings can be large; an effect the other way counts as inactive or inconclusive.

Chain of Cytochrome P450 2C9 (Homo sapiens) (P11712 whole entry, looked up): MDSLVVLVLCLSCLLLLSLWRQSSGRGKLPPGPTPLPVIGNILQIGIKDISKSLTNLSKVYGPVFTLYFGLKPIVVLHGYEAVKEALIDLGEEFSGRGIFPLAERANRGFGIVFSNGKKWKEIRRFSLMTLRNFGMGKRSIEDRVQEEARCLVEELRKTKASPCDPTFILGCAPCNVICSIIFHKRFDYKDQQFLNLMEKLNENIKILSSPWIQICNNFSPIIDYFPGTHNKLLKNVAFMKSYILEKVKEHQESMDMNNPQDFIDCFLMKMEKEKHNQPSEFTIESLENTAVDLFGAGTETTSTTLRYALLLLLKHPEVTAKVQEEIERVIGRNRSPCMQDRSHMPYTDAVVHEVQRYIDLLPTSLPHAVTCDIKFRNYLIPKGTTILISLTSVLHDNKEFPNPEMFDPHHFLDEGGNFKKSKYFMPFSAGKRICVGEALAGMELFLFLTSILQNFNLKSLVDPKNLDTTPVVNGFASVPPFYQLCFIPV
Chain of Cytochrome P450 1A2 (Homo sapiens) (P05177 whole entry, looked up): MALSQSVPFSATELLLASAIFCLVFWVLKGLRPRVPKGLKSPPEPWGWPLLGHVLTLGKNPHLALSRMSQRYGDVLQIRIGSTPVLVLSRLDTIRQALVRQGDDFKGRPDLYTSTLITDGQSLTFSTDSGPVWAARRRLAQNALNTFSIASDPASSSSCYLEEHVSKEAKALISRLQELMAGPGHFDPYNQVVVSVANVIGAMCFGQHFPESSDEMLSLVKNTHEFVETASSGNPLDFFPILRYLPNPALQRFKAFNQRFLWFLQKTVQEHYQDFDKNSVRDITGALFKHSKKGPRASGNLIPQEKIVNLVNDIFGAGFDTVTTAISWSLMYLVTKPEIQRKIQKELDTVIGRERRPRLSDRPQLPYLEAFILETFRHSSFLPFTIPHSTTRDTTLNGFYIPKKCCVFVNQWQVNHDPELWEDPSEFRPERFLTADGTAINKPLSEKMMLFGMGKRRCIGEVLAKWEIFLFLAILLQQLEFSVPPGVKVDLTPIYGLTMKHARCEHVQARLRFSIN
Chain of Cytochrome P450 2C19 (Homo sapiens) (P33261 whole entry, looked up): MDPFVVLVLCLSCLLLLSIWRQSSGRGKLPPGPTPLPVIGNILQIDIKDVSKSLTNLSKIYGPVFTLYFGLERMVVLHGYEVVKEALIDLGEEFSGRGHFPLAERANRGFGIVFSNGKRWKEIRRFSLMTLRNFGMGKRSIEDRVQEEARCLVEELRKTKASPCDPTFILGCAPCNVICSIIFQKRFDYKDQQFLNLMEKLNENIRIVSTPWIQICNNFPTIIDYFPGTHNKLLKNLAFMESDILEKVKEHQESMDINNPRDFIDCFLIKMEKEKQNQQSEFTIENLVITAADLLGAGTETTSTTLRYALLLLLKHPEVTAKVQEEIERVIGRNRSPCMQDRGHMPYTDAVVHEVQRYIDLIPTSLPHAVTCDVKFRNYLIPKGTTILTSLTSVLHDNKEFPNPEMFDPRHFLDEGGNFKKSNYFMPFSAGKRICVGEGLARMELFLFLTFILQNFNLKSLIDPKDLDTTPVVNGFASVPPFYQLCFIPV
Chain of Acetylcholinesterase (Homo sapiens) (P22303 whole entry, looked up): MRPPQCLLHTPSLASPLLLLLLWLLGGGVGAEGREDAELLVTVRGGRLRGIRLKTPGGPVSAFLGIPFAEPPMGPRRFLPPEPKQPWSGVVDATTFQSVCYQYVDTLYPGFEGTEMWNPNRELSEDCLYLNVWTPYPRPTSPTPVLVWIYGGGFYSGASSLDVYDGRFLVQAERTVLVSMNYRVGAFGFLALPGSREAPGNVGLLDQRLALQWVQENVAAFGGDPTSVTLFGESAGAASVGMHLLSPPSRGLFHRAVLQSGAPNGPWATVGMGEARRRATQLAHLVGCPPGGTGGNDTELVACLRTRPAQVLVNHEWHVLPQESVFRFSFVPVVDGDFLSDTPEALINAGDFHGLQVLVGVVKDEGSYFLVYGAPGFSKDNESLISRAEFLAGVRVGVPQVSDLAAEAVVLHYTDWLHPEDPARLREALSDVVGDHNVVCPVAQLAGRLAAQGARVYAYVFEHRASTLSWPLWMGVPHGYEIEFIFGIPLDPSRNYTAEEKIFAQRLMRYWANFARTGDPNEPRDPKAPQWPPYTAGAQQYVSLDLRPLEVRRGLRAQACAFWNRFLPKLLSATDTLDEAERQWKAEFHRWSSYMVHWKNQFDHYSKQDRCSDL
Chain of Nuclear receptor subfamily 1 group I member 2 (Homo sapiens) (O75469 whole entry, looked up): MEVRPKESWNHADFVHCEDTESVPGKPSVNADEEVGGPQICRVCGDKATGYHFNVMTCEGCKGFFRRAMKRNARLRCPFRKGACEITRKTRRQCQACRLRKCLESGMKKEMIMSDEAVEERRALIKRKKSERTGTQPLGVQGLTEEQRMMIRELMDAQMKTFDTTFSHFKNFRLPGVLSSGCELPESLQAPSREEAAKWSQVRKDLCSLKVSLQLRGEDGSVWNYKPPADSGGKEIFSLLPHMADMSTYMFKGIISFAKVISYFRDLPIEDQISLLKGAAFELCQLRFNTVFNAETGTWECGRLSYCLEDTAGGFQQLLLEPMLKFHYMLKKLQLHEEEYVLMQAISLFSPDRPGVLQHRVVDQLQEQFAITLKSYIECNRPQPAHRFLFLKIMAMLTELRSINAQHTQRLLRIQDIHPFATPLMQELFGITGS
Chain of Voltage-gated inwardly rectifying potassium channel KCNH2 (Homo sapiens) (Q12809 whole entry, looked up): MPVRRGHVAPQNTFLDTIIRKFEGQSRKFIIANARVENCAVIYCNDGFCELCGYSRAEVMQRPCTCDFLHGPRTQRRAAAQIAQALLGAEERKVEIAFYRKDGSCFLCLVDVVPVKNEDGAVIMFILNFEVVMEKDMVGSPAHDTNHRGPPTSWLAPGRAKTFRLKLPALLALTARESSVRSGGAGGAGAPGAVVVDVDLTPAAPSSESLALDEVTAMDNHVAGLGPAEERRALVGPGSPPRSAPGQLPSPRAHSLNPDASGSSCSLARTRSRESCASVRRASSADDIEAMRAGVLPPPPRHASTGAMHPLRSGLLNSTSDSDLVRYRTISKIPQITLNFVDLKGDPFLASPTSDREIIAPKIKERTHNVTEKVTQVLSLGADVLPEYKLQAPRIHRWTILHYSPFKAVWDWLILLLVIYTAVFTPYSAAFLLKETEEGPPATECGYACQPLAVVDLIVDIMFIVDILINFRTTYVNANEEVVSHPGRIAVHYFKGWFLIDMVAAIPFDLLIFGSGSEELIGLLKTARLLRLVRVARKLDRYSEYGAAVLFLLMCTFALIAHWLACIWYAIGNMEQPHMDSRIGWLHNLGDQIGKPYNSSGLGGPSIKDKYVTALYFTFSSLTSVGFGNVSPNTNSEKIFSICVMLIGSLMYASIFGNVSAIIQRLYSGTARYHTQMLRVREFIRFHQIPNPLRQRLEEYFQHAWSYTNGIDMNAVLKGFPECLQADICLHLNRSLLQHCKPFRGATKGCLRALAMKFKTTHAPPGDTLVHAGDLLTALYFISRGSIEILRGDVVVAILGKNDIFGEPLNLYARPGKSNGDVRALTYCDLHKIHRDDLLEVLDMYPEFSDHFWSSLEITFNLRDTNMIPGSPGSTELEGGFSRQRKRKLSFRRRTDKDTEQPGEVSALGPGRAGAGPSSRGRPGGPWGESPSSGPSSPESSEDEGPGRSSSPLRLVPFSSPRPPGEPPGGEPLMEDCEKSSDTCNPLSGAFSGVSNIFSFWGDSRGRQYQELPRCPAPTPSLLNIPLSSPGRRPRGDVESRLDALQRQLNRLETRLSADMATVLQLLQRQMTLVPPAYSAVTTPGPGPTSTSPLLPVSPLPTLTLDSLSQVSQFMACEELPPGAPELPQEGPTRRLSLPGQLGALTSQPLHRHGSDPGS
Chain of Cytochrome P450 3A4 (Homo sapiens) (P08684 whole entry, looked up): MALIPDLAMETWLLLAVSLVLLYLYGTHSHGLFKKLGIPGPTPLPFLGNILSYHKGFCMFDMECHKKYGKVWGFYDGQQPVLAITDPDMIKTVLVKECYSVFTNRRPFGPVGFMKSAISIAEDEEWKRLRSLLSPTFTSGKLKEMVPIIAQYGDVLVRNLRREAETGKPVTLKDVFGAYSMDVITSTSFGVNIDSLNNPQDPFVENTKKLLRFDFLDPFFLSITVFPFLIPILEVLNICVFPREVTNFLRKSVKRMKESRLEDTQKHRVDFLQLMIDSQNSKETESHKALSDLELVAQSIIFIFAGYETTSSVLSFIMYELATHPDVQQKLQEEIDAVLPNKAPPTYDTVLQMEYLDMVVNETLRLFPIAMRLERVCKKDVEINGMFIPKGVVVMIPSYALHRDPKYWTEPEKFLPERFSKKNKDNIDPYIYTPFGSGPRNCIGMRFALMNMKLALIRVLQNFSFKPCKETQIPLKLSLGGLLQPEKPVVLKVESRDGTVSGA

`CC/C(=N\OC/C=C/Cl)C1=C(O)CC(C2CCOCC2)CC1=O` (configuration not stated): the Potency entry in test [1], in [2], in test [3], in test [4], in test [5] and in test [6] was “inactive” each time. Also, the Potency entry in [7], in test [8], in [9] and in test [12] was “inactive” in each case. Besides, the Potency in test [10] was 70.9 µM (active); in test [11], 31.7 µM (active); in test [13], 31.7 µM (active).

In the case of `CCN(C)N=O`, the Potency entry in test [1], in [2], in test [3], in [4], in [5] and in [6] was “inactive” in each case. For the same compound, the Potency result in [7], in [8], in [9], in test [10], in test [11] and in test [12] was “inactive” throughout. Further, in [13], the Potency result is “inactive”.

Turning to `C=CC(=O)NCNC(=O)C=C`, the Potency result in test [1], in test [2], in test [3], in test [6], in [7] and in test [8] was “inactive” each time. Also, the Potency result in [10], in test [12] and in [13] was “inactive” in each case. Also, the Potency is 30.6 µM (active) in test [4], 3.56 µM (active) in [9] and 46.5 µM (active) in [14].

For the compound `COC(=O)C(Br)CBr` (configuration not stated), the Potency entry in test [1], in [2], in [3], in test [4], in [5] and in test [7] was “inactive” in each case. For the same compound, the Potency result in [8], in test [9], in test [11], in test [12] and in test [13] was “inactive” each time. Moreover, the Potency in [14] is 35.6 µM (active).

Consider `CS/C(C)=N/OC(=O)N(C)SN(C)C(=O)O/N=C(\C)SC`, for which the Potency result in [1], in [2], in [3] and in [13] was “inactive” throughout. Further, the Potency in test [5] is 1.42 µM (active); in test [6] it was 5.03 µM (active); in test [7], 0.71 µM (active); in test [8], 31.7 µM (active); in [10], 71 µM (active); in test [11], 79.6 µM (active).

Consider `ClCCCCBr`, for which the Potency entry in test [1], in [2], in [3], in test [4], in test [5] and in test [6] was “inactive” each time. Further, the Potency result in [7], in test [8], in test [9], in test [10], in test [11] and in test [14] was “inactive” each time. Moreover, the Potency entry in test [12] and in test [13] was “inactive” in each case.

For `COP(=S)(Oc1cc(Cl)c(Br)cc1Cl)c1ccccc1` (configuration not stated), the Potency entry in [1], in [2], in test [3] and in [12] was “inactive” each time. Besides, the Potency was 24.3 µM (active) in [4]; 8.94 µM (active) in test [8]; 0.224 µM (active) in test [10]; 0.796 µM (active) in [11]; 15.9 µM (active) in test [14]; 7.1 µM (active) in test [13].

On to `ClCC(Br)CBr` (configuration not stated), for which the Potency entry in [1], in test [2], in [3], in test [4], in test [7] and in test [8] was “inactive” throughout. The Potency entry in test [9], in [10], in test [11], in test [12] and in test [13] was “inactive” throughout.

With `O=C(NC(=O)c1c(F)cccc1F)Nc1ccc(OC(F)(F)C(F)OC(F)(F)F)c(Cl)c1` (configuration not stated), the Potency result in test [1], in test [2], in test [3], in [4], in test [6] and in test [7] was “inactive” each time. For the same compound, the Potency result in test [8], in test [9], in test [10], in test [12] and in [13] was “inactive” each time. For the same compound, the Potency in test [11] is 19.5 µM (active).
